In PubChem BioAssay AID602387 (Sanford-Burnham Center for Chemical Genomics, 2012) one finds activation (fluorescence interference) data, which are given here for 79 compounds.

The campaign covered roughly 2,300 compounds. About 30 (1%) were called active. The list is a sample of the results. A number with no mark means an inactive call.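 How the source made its calls: active means activation of at least 30% at 10 µM; inactive means the rest.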

The experiment is described as follows: spectral interference with molecular beacon fluorescence, confirmation, artefact control for DNMT1 inhibitor project, biochemical, fluorescent molecular beacon, single concentration (AID 602387).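 Further: DNMT1 catalytic domain with a HinP1I cleavage step and a FAM/dabcyl DNA beacon.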 The settings on record: DNMT1 molecular beacon spectral interference counterscreen, fluorescence 485/520; at 10 µM; hits give high values. For orientation: A counterscreen serves to expose hits that act by an unwanted route or on another target.
For the compound `Oc1c(C(c2ccco2)N2CCC3(CC2)OCCO3)sc2ncnn12` (centres undefined), the activation (fluorescence interference) was 3.04%.

For `O=C(CSc1nc2ccccc2c(=O)[nH]1)Nc1nc(-c2ccc(Br)cc2)cs1`, the activation (fluorescence interference) is 1.36%. Turning to `CCOc1cc(CN2CCCC(CO)(Cc3ccc(F)cc3F)C2)ccc1OC` (centres undefined), the activation (fluorescence interference) is 4.08%.

Take `O=C(COC(=O)CCC(=O)c1cccs1)NCc1ccco1`: the activation (fluorescence interference) is 2.99%. The value for `CC(=O)Nc1ccc(SCC(=O)NC(=O)c2ccc(Cl)cc2)cc1` was 4.23%; that for `COc1ccc(CC(=O)Nc2ccc(-c3nnc(-c4ccc(C)cc4)o3)cc2)cc1` was -5.84%.

Take `CC1(C)Cc2nc3sc4c(SCC(=O)NC(c5ccccc5)c5ccccc5)ncnc4c3cc2CO1`: the activation (fluorescence interference) was 1.08%. For the compound `COc1ccc2[nH]c(=O)c(-c3noc(-c4ccc(F)cc4)n3)cc2c1`, the activation (fluorescence interference) is -3.37%. The value for `COc1ccc2c(c1)c(=O)c(C(=O)c1ccc(Cl)cc1)cn2CC(=O)Nc1ccc(F)cc1` was -1.8%; that for `CCOc1ccccc1/C=c1\sc2nc(-c3ccco3)nn2c1=O` was 3.15%; that for `Cc1ccc(/C=C/C(=O)Nc2ccc([N+](=O)[O-])c(NC(=O)/C=C/c3ccc(C)o3)c2)o1` was -0.1%.

Take `COc1ccc(-n2c(SCC(=O)Nc3sc4c(c3C#N)CCCC4)nnc2-c2ccc(O)cc2)cc1`: the activation (fluorescence interference) was 1.12%. The value for `c1ccc2cc3[nH]c(CN4CCCCC4)nc3cc2c1` was 5.49%. With `CCOC(=O)C(NC(=O)CC(C)C)(Nc1sc2c(c1C(N)=O)CCCC2)C(F)(F)F` (centres undefined), the activation (fluorescence interference) was 6.15%. The value for `O=C(Oc1ccc(-c2nc(-c3ccccn3)no2)cc1)c1ccccc1` was -1.62%. `O=C(CCS(=O)(=O)c1ccc(Br)cc1)NCCc1ccc(Cl)cc1`: the activation (fluorescence interference) was 1.71%. Under `CCOC(=O)c1c(NC(=S)NC(=O)/C=C/c2cccs2)sc(C)c1C` stands 2.75%. For the compound `CCOc1cc(NC(=O)c2ccco2)c(OCC)cc1NC(=O)COc1ccccc1`, the activation (fluorescence interference) is -8.28%. Turning to `O/N=C1\CC2(Cc3nonc31)OCCO2`, the activation (fluorescence interference) is 2.87%.

`CCCCNC(=O)CCn1c(=O)c2ccccc2n(Cc2cc(C)ccc2C)c1=O`: the activation (fluorescence interference) was 1.75%. The value for `O=C(Nc1cccc(-c2nc3ccccc3[nH]2)c1)c1ccc(C(=O)Nc2cccc(-c3nc4ccccc4[nH]3)c2)cc1` was -6.94%; that for `C/C(=N\Nc1ccc(S(N)(=O)=O)cc1[N+](=O)[O-])c1cccs1` was 0.04%; that for `Cc1ccc(Cc2cncc(O)c2)cc1S(=O)(=O)O` was 5.41%. The value for `CCNC(=O)C1CCCN(C(=O)c2cc(F)ccc2C)CC1` (centres undefined) was 5%; that for `O=C1CCCC(O)=C1C=NCCc1ccccc1` was 5.41%. Consider `O=C(c1ccc(CS(=O)(=O)c2ccccc2)o1)N1CCN(c2ccccc2)CC1`, for which the activation (fluorescence interference) was -0.52%.

As to `O=C(COC(=O)c1ccc(F)cc1F)Nc1ncccn1`, the activation (fluorescence interference) was 3.67%. Under `CCc1nn(-c2cc(Oc3cccc4ccccc34)nc(-c3ccccc3)n2)c(N)c1C#N` stands 1.42%.

In the case of `O=C(COc1ccc([N+](=O)[O-])cc1)Nc1ccc(N2CCCC2)cc1`, the activation (fluorescence interference) was 4.14%. The value for `CC1CN(C(=O)c2ccccc2NS(=O)(=O)c2cccc([N+](=O)[O-])c2)CC(C)O1` (centres undefined) was 1.08%; that for `CCOc1ccc(CN2CCC(n3nccc3NC(=O)C3CC3)CC2)cc1CO` was 3.5%; that for `NC(CSC(c1ccccc1)(c1ccccc1)c1ccc(-c2ccccc2)cc1)C(=O)O` (centres undefined) was 5.09%. As to `O=C(c1cccs1)N1CCC(c2nc3ccccc3s2)CC1`, the activation (fluorescence interference) was 4.65%. Under `Cc1ccc(CNC(=O)CSc2nnc3c(n2)[nH]c2ccc(F)cc23)cc1` stands 3.05%; under `COc1ccc(/C=C2\SC(=N)N(c3ccc(F)cc3)C2=O)cc1`, 2.19%. For the compound `Cc1ccccc1-n1cc(CNC(=O)CC2C(=O)NCCN2C/C=C/c2ccccc2)cn1` (centres undefined), the activation (fluorescence interference) is 1.73%. With `O=C(Cn1nnc(-c2ccccc2)n1)N/N=C/c1ccc(-c2ccc(Cl)cc2)o1`, the activation (fluorescence interference) was 3.12%. Under `O=C(COc1ccc(/C=N/NC(=O)c2ccc(O)cc2)cc1)Nc1ccc([N+](=O)[O-])cc1` stands -12.5%.

As to `CC(C)(C)N(Cc1ccccc1)C(=O)c1ccncc1`, the activation (fluorescence interference) is 4.75%. The value for `CN(Cc1nc2ccc(F)cc2[nH]1)Cc1nc(CC2CC2)no1` was 5.14%; that for `O=C(CN1CCCSc2ccccc21)N1CCN(S(=O)(=O)c2cccc(F)c2)CC1` was 2.83%.

As to `CCN1CCN(Cc2nc3c(c(=O)n(C)c(=O)n3C)n2CC(=O)c2ccccc2)CC1`, the activation (fluorescence interference) is 2.13%. Under `Cc1ccc2[nH]c(=O)c(-c3nc4c(C)cccn4c3NCc3ccco3)cc2c1` stands -3.31%. Under `COc1ccc(OC)c(NC(=O)c2cc(-c3cc(F)ccc3OCC3CCCO3)n[nH]2)c1` (centres undefined) stands 7.7%.

In the case of `COc1ccc(CC(=O)Nc2ccc(-c3nnc(-c4ccccc4)o3)cc2)cc1`, the activation (fluorescence interference) is -2.31%. Under `Cc1ccc(N=C2NC(=O)/C(=C/C=C/c3ccco3)S2)cc1C` stands -1.63%; under `CC1(C(=O)NS(=O)(=O)c2ccccc2)CCN1C(=O)C/C=C/c1ccccc1` (centres undefined), -0.14%; under `C=CCn1c(=S)[nH]c2scc(-c3ccco3)c2c1=O`, -3.16%. On to `CCCCCCc1cc2cc(-c3nnc(-c4ccccc4)o3)c(=O)oc2cc1O`, for which the activation (fluorescence interference) was -8.15%. Consider `C=CCn1c(=NC(=O)c2ccc(S(=O)(=O)N3CCCC3)cc2)sc2cc(NC(C)=O)ccc21`, for which the activation (fluorescence interference) is -2.75%. On to `CCc1ccc(NC(=O)CS(=O)CC(=O)NCCCc2ccccc2)cc1` (centres undefined), for which the activation (fluorescence interference) was 2.85%. Turning to `Nc1cc2c(cc1Br)-c1ccc(F)cc1C2=O`, the activation (fluorescence interference) was -1.05%. In the case of `CSc1ccc(CNC(=O)c2ccc(NC(=O)C3=CSCCO3)cc2)cc1`, the activation (fluorescence interference) is 4.08%. Under `COc1cccc(C(=O)Nc2ccc(N3CCCC3)cc2)c1` stands 5.04%; under `C=C(C)C(=O)Nc1cccc(C2=NOC3(C2)C[C@H](C(N)=O)N(C(=O)C(c2ccccc2)c2ccccc2)C3)c1` (some centres undefined), -0.25%. `COc1ccc(Br)cc1/C=N/Nc1ccc(S(=O)(=O)Nc2ccccc2C(=O)O)cc1[N+](=O)[O-]`: the activation (fluorescence interference) is -9.44%.

For `CCN1C(=O)c2cccc3c(N)ccc1c23`, the activation (fluorescence interference) is 6.17%. Under `Cc1cc2nc(-c3ccco3)c(Cc3cccc(F)c3)n2c(C)c1Br` stands 0.96%; under `Cc1nnc(N/N=C/c2cccs2)[nH]c1=O`, 1.29%; under `CC(=O)c1ccc(NC(=O)c2ccc3c(Cl)c4c(nc3c2)CCCC4)cc1`, -4.05%.

On to `CCOC(=O)/C(C#N)=C/c1ccc(OCC(=O)Nc2ccccc2)c(OC)c1`, for which the activation (fluorescence interference) is 6.65%.

As for `CCN(C(=O)CSc1nc(N)cc(=O)[nH]1)C1CCS(=O)(=O)C1` (centres undefined), the activation (fluorescence interference) is 2.08%. Under `Cc1ccc(-c2nnc(-c3ccc(NC(=O)c4cccs4)cc3)o2)cc1` stands -3.03%. `CN(CCOc1ccccc1)C(=O)c1cc(-c2ccco2)nc2ccccc12`: the activation (fluorescence interference) is 3.34%. For `COc1ccc(C(=O)/C=C/c2ccc(-c3ccccc3)cc2)cc1CSCC(=O)O`, the activation (fluorescence interference) is -0.97%. Under `O=C(NNc1ccccn1)c1ccc(Cl)nc1` stands 1.8%; under `COc1ccc(Cl)cc1NC(=O)CCS(=O)(=O)c1ccc(Br)cc1`, 3.16%. The value for `O=C(Nc1cccc(F)c1)c1cc(-c2ccco2)nc2ccccc12` was 3.89%. Under `O=C(Nc1nc(-c2ccco2)c(-c2ccco2)s1)c1ccco1` stands 6.11%; under `C=Cc1ccc(C(=O)N2CCCC(CCC(=O)N3CCN(c4ccccn4)CC3)C2)cc1` (centres undefined), -0.29%. Regarding `COc1ccc(NC(=O)CN(C)C(=O)c2cc(C3CC3)nn2-c2ccccc2)cc1`, the activation (fluorescence interference) was 0.09%. The value for `Cc1ccccc1NC(=O)CN1C(=O)N/C(=C\c2cccn2-c2cccc(C(=O)O)c2)C1=O` was -2.61%; that for `CC(C)(C)NC(=O)CSC(=Nc1ccccc1F)NC#N` was 8.71%. Under `COc1ccc(Cc2nnc(NC(=O)Cc3cccs3)s2)cc1` stands -0.3%; under `CCOC(=O)c1cccc(NC(=O)C2CCCN(S(=O)(=O)c3cnc[nH]3)C2)c1` (centres undefined), 2.94%; under `O=C(CCNC(=O)c1ccccc1)NN=Cc1ccc(Br)o1`, 2.53%. The value for `CC(Oc1ccccc1)C(=O)Nc1oc(-c2ccco2)c(-c2ccco2)c1C#N` (centres undefined) was 0.87%.

With `COc1ccc(OCC(=O)NNC(=O)c2ccc(-c3ccccc3)cc2)cc1`, the activation (fluorescence interference) is 1.59%. In the case of `Cc1ccc(-c2cc(C(=O)NCc3cn(C)nc3C)c3cc(Br)ccc3n2)cc1`, the activation (fluorescence interference) is 2.74%.
